In PubChem BioAssay (NCI) one finds growth data, which are given here for nine molecules.

SMILES strings stand for the structures. About 83,000 compounds went through this panel and 20% of them were active in at least one assay; those are over-represented in the sample as a whole.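 Single-dose data. Exposure time 48 hours. Values below 10 considered active.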 A number with no mark means an inactive call. Active and inactive are the calls of the source.

Holding throughout (experiment): NCI-60 one-dose screen, 48 h (100 = growth as untreated, 0 = no growth, -100 = all killed)
Common to all, as to conditions: 10 µM unless noted

Test [1] has as its system HCT-15 colon.
Test [2] relates to HT29 colon.
Test [3] concerns SNB-75 CNS.
Test [4] relates to SNB-19 CNS.
The subject of test [5] is PC-3 prostate.
For test [6], the system named is SK-MEL-5 melanoma.
For test [7], the system named is UACC-62 melanoma.
The subject of test [8] is LOX IMVI melanoma.
Test [9] concerns SK-MEL-28 melanoma.
Test [10] relates to SK-MEL-2 melanoma.
Test [11] has as its system EKVX NSCLC.
Test [12] deals with SN12C renal.
Test [13] relates to UO-31 renal.
The subject of test [14] is ACHN renal.
For test [15], the system named is CAKI-1 renal.
The subject of test [16] is A498 renal.
Test [17] deals with CCRF-CEM leukemia.
The test system of test [18] is MOLT-4 leukemia.
Test [19] concerns U251 CNS.
Test [20] concerns TK-10 renal.

Regarding `OC(c1ccccc1)C(NCc1ccccc1)c1ccccc1` (centres undefined), the growth in [1] is 108%; in [2], 103%; in [3] it was 91%; in [4] it was 87.8%; in test [5] it was 79.9%; in test [6], 108%. Further, the growth in test [7] was 90.3%; in [8] it was 85.5%; in test [9] it was 101%; in test [10], 120%; in test [11] it was 86%; in test [12], 104%. Besides, the growth in [13] was 92%; in test [14], 99.5%; in test [15] it was 62.8%; in test [16], 87.7%; in test [17] it was 97.3%; in test [18], 100%.
Regarding `O=C(N/N=C/c1cccc([N+](=O)[O-])c1)c1ccc(Br)o1`, the growth in test [1] is 127%; in test [2] it was 105%; in test [3], 98.5%; in test [4] it was 83.5%; in [19], 110%; in test [6] it was 97.3%. In addition, the growth is 102% in [7]; 112% in [8]; 133% in [9]; 103% in [10]; -25.2% (active) in [13]; 129% in [20]. Further, the growth in [14] was 156%; in test [15], 98.3%; in test [16], 129%; in test [17], 78.2%; in test [18] it was 132%.
`Cc1cc(C)c2c(N)c3cccc(C)c3nc2n1`: the growth in test [1] is 10.4%; in test [2], 0.696% (active); in test [3] it was 10.4%; in [4], 18.6%; in test [19], 17.4%; in test [5], -4.42% (active). For the same molecule, the growth in [7] is -45.8% (active); in test [8], 1.49% (active); in test [9], -9.8% (active); in test [11], 3.6% (active); in [12], 6.82% (active); in [13] it was -84.5% (active). Also, the growth was -1.3% (active) in [20]; 5.96% (active) in test [14]; -57.2% (active) in [16]; 1.26% (active) in test [17]; -10.5% (active) in test [18].
`C(=C1c2ccccc2-c2ccccc21)c1ccncc1`: the growth in test [1] was 26.9%; in test [2] it was 8.42% (active); in test [3], -5.86% (active); in test [4], 45.1%; in test [5], 58.6%; in test [6], 46.6%. Further, the growth in test [7] was 30.8%; in [8] it was 39.5%; in test [9], 68.8%; in [10] it was 42.9%; in test [11], 59.5%; in [12], 51.2%. Further, the growth in test [13] was 49.5%; in test [20], 64.6%; in test [14], 71.5%; in [15], 29.6%; in [16], 62%; in [17], 59.3%. Further, the growth in test [18] was 39.5%.
`N#Cc1c(NC(=O)c2ccco2)[n+]([O-])c2ccccc2[n+]1[O-]`: the growth in test [1] was 116%; in test [2], 109%; in test [3] it was 104%; in test [4], 96.8%; in [19], 106%; in [5], 130%. Further, the growth is 81% in test [7]; 98.3% in test [8]; 92.9% in test [10]; 98.7% in test [11]; 93.4% in test [12]; 133% in test [20]. Moreover, the growth is 110% in test [14], 110% in test [15], 117% in test [16] and 85.3% in test [18].
Turning to `CN1CCN(CCCOc2ccc3ncnc(Nc4ccc(OCc5cccc(F)c5)c(Cl)c4)c3c2)CC1`, the growth in [1] was -50.8% (active); in [2], -49.5% (active); in [3], 65.1%; in test [4], 3.46% (active); in [5], -18.9% (active); in test [6], -98.2% (active). The growth in test [7] was -57.8% (active); in test [8], -92.9% (active); in [9], -86.6% (active); in [10], -40.1% (active); in test [11], 30.7%; in [12] it was 3.1% (active). In addition, the growth was -4.76% (active) in [13]; -18% (active) in [20]; -50.7% (active) in test [14]; -62.5% (active) in test [15]; 26.1% in test [16]; 2.72% (active) in test [17]. Besides, the growth in test [18] is -12.8% (active).
Regarding `COc1cc(-c2nc3nc4sc(C)c(C)c4c(=O)n3[nH]2)cc(OC)c1OC`, the growth was 73.5% in [1]; 82.3% in test [2]; 80.1% in [3]; 92.9% in [4]; 85.1% in [5]; 55.3% in [6]. The growth is 61.5% in [7]; 81.7% in test [8]; 87.6% in test [9]; 80.1% in [10]; 88% in test [11]; 93.6% in [12]. In addition, the growth was 54.7% in test [13]; 110% in test [20]; 83.2% in test [14]; 74.5% in test [16]; 61% in [17]; 68.3% in [18].
Regarding `O=C(NC1CCCCC1)c1ccc(Nc2ncnc3c2cnn3-c2ccccc2)cc1`, the growth was 66.6% in [1]; 70.2% in [2]; -20.3% (active) in test [3]; 48.7% in test [4]; 40.2% in test [19]; 53.3% in [5]. For the same molecule, the growth in [7] is 63.9%; in test [9] it was 62.2%; in test [10] it was 79.1%; in test [12], 19%; in test [13] it was 57.7%; in test [20], 51%. In addition, the growth in test [14] is 54.3%; in test [15], 62.3%; in test [16], 50.4%; in [17], 64.9%; in [18], 89.5%.
Regarding `Cc1ccc(N/N=C(/C(=O)c2ccc(Cl)cc2)c2nc(C)cc(=O)[nH]2)cc1`, the growth in test [1] was 111%; in [2], 111%; in test [3], 116%; in test [4], 104%; in [19], 103%; in test [5] it was 95%. The growth in test [7] was 90.8%; in test [8], 92.6%; in [9] it was 118%; in test [10], 95.3%; in test [11], 91.5%; in test [12], 100%. For the same molecule, the growth is 136% in test [20]; 99.1% in test [14]; 113% in test [15]; 108% in test [16]; -15.1% (active) in test [17]; 98.6% in test [18].
